Drawing on PubChem BioAssay (Tox21), this text covers Potency and activity change, negative = cytotoxicity for 40 compounds.

Records with an inconclusive call do not appear. A call without a number means that no potency is given here. A number with no mark means an inactive call. Activity calls are given as the source filed them. Calls come from the whole dose curve; as a rule, active = well fitted cell-killing curve with a large enough effect in the repeat runs; inconclusive = weak or mixed curves; inactive = flat fitted curve, though single readings scatter.
Potency is the fitted concentration of half-maximal effect.

The experiment in a line: qHTS assay to identify small molecule antagonists of the estrogen receptor beta (ER-beta) signaling pathway - cell viability counter screen (AID 1259382). Note: nearly all actives have a fitted effect of over 55% in size. Conditions: ER-beta-UAS-bla HEK293T viability, CellTiter-Glo luminescence, 16 h; series mostly up to 92.4 µM. From the text: U.S. Tox21 Program National Center for Advancing Translational Sciences [NCATS] NIH Chemical Genomics Center [NCGC] U.S. Environmental Protection Agency [EPA] National Institutes of Environmental Health Sciences [NIEHS] National Toxicology Program [NTP] U.S. Food and Drug Administration [FDA] Tox21 Assay Overview: Estrogen receptor (ER), a nuclear hormone receptor, plays an important role in development, metabolic homeostasis and reproduction. Two subtypes of ER, ER-alpha and ER-beta, have similar expression patterns with some uniqueness in both types. Endocrine disrupting chemicals (EDCs) and their interactions with steroid hormone receptors like ER causes disruption of normal endocrine function. To identify the compounds that inhibit ER signaling, an ER-beta-UAS-bla GripTite cell line (Life Technologies, Madison, WI, USA) containing a beta-lactamase reporter gene under the control of an UAS response element was used to screen Tox21 10K compound library. The cytotoxicity of the Tox21 compound library against the ER-beta-bla cell line was tested in parallel by measuring the cell viability using CellTiter-Glo assay in the same wells.
Tox21 Assay Protocol Summary: ER-beta-UAS-bla HEK293T cells were dispensed at 2,000 cells/4 uL of assay medium containing 2% charcoal stripped FBS per well into black wall/clear-bottom 1536-well plates using a Multidrop Combi (ThermoFisher Scientific, Waltham, MA) dispenser. After the assay plates were incubated at a 37C and 5% CO2 for 6 hr, 23 nL of compounds dissolved in DMSO, positive controls or DMSO only was transferred to the assay plate by a Pintool station (Kalypsys, San Diego, CA), followed by addition of 1 uL (1nM as final concentration) of 17-beta-estradiol (E2) in assay medium using a Flying Reagent Dispenser (FRD, Aurora Discovery, San Diego, CA). The plates were incubated at 37C and 5% CO2 for 16 hr. Then 1 uL of LiveBLAzer B/G FRET substrate was added using a Flying Reagent Dispenser, the plates were incubated at room temperature for 2 hours, and fluorescence intensity was measured by an Envision plate reader (PerkinElmer, Shelton, CT). For cell viability readout that measures cytotoxicity, 4 uL/well of CellTiter-Glo reagent was added into the assay plates using a FRD. After 30 min incubation at room temperature, the luminescence intensity in the plates was measured using a ViewLux (PerkinElmer) plate reader.
A general note: qHTS replaces the single test concentration by a dilution series.
As to `CC(C)(C)c1cc(CCC(=O)OCC(COC(=O)CCc2cc(C(C)(C)C)c(O)c(C(C)(C)C)c2)(COC(=O)CCc2cc(C(C)(C)C)c(O)c(C(C)(C)C)c2)COC(=O)CCc2cc(C(C)(C)C)c(O)c(C(C)(C)C)c2)cc(C(C)(C)C)c1O`, the Potency entry is “inactive”.

For `CC(C(=O)O)c1ccc(-c2ccccc2)c(F)c1` (stereo not given), the Potency result is “inactive”.

In the case of `CCN(CC)CCOC(=O)C1(c2ccccc2)CCCC1`, the Potency entry is “inactive”. Same read-out and setting: the same measure for `COc1ccc2[nH]c(S(=O)Cc3ncc(C)c(OC)c3C)nc2n1` (stereo not given): “inactive”. Consider `CCCCCCCCCCCCCCCC(=O)OC/C=C(C)/C=C/C=C(C)/C=C/C1=C(C)CCCC1(C)C`, for which the Potency result is “inactive”. For the compound `COC(Cc1ccccc1)OC`, the Potency entry is “inactive”. On the same count and under the same terms, the same measure for `CCCCCOC(=O)COc1cc(N2C(=O)C3=C(CCCC3)C2=O)c(F)cc1Cl`: “inactive”. Consider `N#Cc1cc2ccccc2c2ccccc12`, for which the Potency result is “inactive”. On the same count and under the same terms, next, `CC(=O)/C(C)=C/C1C(C)=CCCC1(C)C` (stereo not given): “inactive”; `Oc1ccc(Cc2ccccc2)cc1`: “inactive”. As to `N[C@H]1C(O)O[C@H](CO)[C@H](O)[C@@H]1O` (stereo not given in full), the Potency result is “inactive”.

For the compound `O=C(/C=C/c1ccc(O)c(O)c1)O[C@@H]1C[C@](O)(C(=O)O)C[C@@H](O)[C@H]1O`, the Potency result was “inactive”. For `CCCCCCCCCCCCCCCCCBr`, the activity change, negative = cytotoxicity is -6.31% [at 19 µM].

As for `CC(=O)NCCCS(=O)(=O)O`, the Potency entry is “inactive”. As for `Cn1c(=O)c2c(ncn2CC(O)CO)n(C)c1=O` (stereo not given), the Potency entry was “inactive”.

Regarding `C[Si](C)O[Si](C)(C)O[Si](C)(C)O[Si](C)C`, the Potency result is “inactive”. Turning to `CCN(CC)CCNC(C(=O)OCCC(C)C)c1ccccc1` (stereo not given), the Potency entry was “inactive”. Turning to `FC(F)(F)C(F)(F)C(F)(F)C(F)(F)C(F)(F)C(F)(F)CCI`, the Potency result is “inactive”. The same measure, in the same setting: next, `C=C(C)C(=O)OC(C)C`: “inactive”; `Cc1occc1S`: “inactive”. The same measure, in the same setting: next, `CC1CCc2cc(F)cc3c(=O)c(C(=O)O)cn1c23` (stereo not given): “inactive”.

In the case of `CCN(CC)CCc1nc(-c2ccccc2)no1`, the Potency result was “inactive”. For the compound `CCCCOC(=O)/C=C\C(=O)OCCCC`, the Potency entry was “inactive”.

`CCOC(=O)CC(=O)c1cc(F)c(Cl)nc1Cl`: the Potency entry is “inactive”. The same measure, in the same setting: the same measure for `NC(N)=NN=C(/C=C/c1ccc([N+](=O)[O-])o1)/C=C/c1ccc([N+](=O)[O-])o1`: 23.7 µM (active); for `CC/C(=C\C(=N/O)C(N)=O)C(C)[N+](=O)[O-]` (stereo not given): “inactive”. As for `O=S(=O)(O)c1ccc(O)c2ncccc12`, the Potency entry was “inactive”. Still for that read-out and setting: next, `Nc1cnn([C@@H]2O[C@H](CO)[C@@H](O)[C@H]2O)c(=O)n1`: “inactive”. Same read-out and setting: the same measure for `CC(C)=CCCC(C)CC=O` (stereo not given): “inactive”; for `Cn1c(NCCN(CCO)CCCc2ccc([N+](=O)[O-])cc2)cc(=O)n(C)c1=O`: “inactive”; for `CCOc1cc(OCC)c(C(=O)CCC(=O)O)cc1OCC`: “inactive”. On the same count and under the same terms, next, `CCCCCc1ccc(N)cc1`: “inactive”. Regarding `CC(=O)SCc1ccco1`, the Potency result is “inactive”. For `CC(C)CCCCCCOC(=O)c1ccc(C(=O)OCCCCCCC(C)C)c(C(=O)OCCCCCCC(C)C)c1`, the Potency result is “inactive”. Same read-out and setting: the same measure for `CC[C@@H]1C[C@H](N(Cc2cc(C(F)(F)F)cc(C(F)(F)F)c2)C(C)=O)c2cc(C(F)(F)F)ccc2N1C(=O)OC(C)C`: “inactive”; for `O=C(Cl)c1c(Cl)cccc1Cl`: “inactive”.

As to `CC(C(=O)O)c1ccc(C(=O)c2ccccc2)s1` (stereo not given), the Potency result was “inactive”. `CCOC(=S)SSC(=S)OCC`: the Potency result was “inactive”. On the same count and under the same terms, next, `CC(=O)c1ccc2c(c1)[C@H](NC(=O)c1ccc(F)cc1)[C@@H](O)C(C)(C)O2`: “inactive”. In the case of `N=C(N=C(N)N)N1CCOCC1`, the Potency result was “inactive”.
